Laboratory results reported in PubChem BioAssay (Tox21).
“And” between values parts separate entries of the source, which are not always exact repeats. Equal entries are not always repeated. Inconclusive results are not listed. The source holds several records for some structures; these can differ, active in one and inactive in another. The source made the active and inactive calls. Unless noted, calls follow the shape of the dose curve; as a rule, active = well fitted curve in the direction sought with a large enough effect in the repeat runs; inconclusive = weak or mixed curves; inactive = no such curve, though single readings can be large; an effect the other way counts as inactive or inconclusive.

Assays:
[1] = biological target: Androgen receptor (Homo sapiens) (UniProt P10275); experiment: qHTS assay to identify small molecule antagonists of the androgen receptor (AR) signaling pathway using the MDA cell line in the presence of 0.5 nM R1881 (AID 1259243); also: nearly all actives have a fitted effect of over 50% in size; also: potency is read from the fitted curve at half-maximal effect; as to activity, negative = inhibition: % is scaled to controls: 0 for no effect and ±100 for the full control effect
Summary of the method: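 Luminescence from an AR/GR-responsive MMTV-luciferase construct in MDA-kb2 breast carcinoma cells, read 30 min after ONE-Glo, following 16 hr co-treatment with compounds and 0.5 nM R1881.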

[2] = qHTS assay to identify small molecule HDAC inhibitors (AID 1259364); also: potency is read from the fitted curve at half-maximal effect;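 also: wild-type HCT-116 cells with endogenous class I/II HDAC activity; nearly all actives have a fitted effect of over 45% in size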
Summary of the method: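 HCT-116 wt cells, 1,500/well, overnight attach. Compounds (DMSO) 2 h, 37 °C. HDAC-Glo I/II, 30 min RT. Luminescence.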

[3] = qHTS assay to identify small molecule HDAC inhibitors - cell viability counter screen (AID 1259365); also: series mostly up to about 92 µM; % is scaled to controls: 0 for no effect and ±100 for the full control effect; nearly all actives have a fitted effect of over 50% in size
Summary of the method: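 CellTiter-Glo luminescence (30 min, room temperature) reported viability after a 2 h compound exposure at 37 C. Cells: wild-type HCT-116, 1,500 per well, seeded the night before.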

[4] = qHTS assay to identify small molecule agonists of the sonic hedgehog signaling (Shh) pathway - cell viability counter screen (AID 1259366); also: nearly all actives have a fitted effect of over 50% in size; also: potency is read from the fitted curve at half-maximal effect
Summary of the method: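 Cytotoxicity counter screen: CellTiter-Fluor reagent added after 23 h compound exposure, then 1 h at 37C and fluorescence read. Cells were 3T3 Gli1-Luc, seeded 2,000 per well and dosed 4 h post-plating.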

[5] = qHTS assay to identify small molecule antagonists of the sonic hedgehog signaling (Shh) pathway - cell viability counter screen (AID 1259367); also: nearly all actives have a fitted effect of over 55% in size; also: potency is read from the fitted curve at half-maximal effect
Summary of the method: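 Fluorescence read-out (CellTiter-Fluor, 1 hr at 37C) taken after 23 hr compound treatment of 3T3 Gli1-Luc cells stimulated with conditioned medium. Cells were seeded at 2,000 per well and pre-incubated 4 hr.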

[6] = qHTS assay to identify small molecule agonists of the sonic hedgehog signaling (Shh) pathway (AID 1259368; calls by dose curve; also: nearly all actives have a fitted effect of over 15% in size; also: potency is read from the fitted curve at half-maximal effect)
Summary of the method: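 Following a 24 hr incubation with DMSO-dissolved compounds at 37 C, 5% CO2, Gli1-Luc NIH/3T3-derived cells received luciferase reagent for 30 min at room temperature prior to luminescence measurement.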

[7] = qHTS assay to identify small molecule antagonists of the sonic hedgehog signaling (Shh) pathway (AID 1259369; calls by dose curve; also: nearly all actives have a fitted effect of over 45% in size; also: potency is read from the fitted curve at half-maximal effect)
Summary of the method: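 Read-out is luminescence from a firefly luciferase gene controlled by the Gli1 response element, in 3T3Gli1-Luc cells pre-incubated 4hr then exposed to compounds and conditioned medium for 24hr.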

[8] = biological target: Estrogen receptor beta (Homo sapiens) (UniProt Q92731); experiment: qHTS assay to identify small molecule agonists of the estrogen receptor beta (ER-beta) signaling pathway (AID 1259377; active = well fitted activation curve with a large enough effect in the signal ratio in the repeat runs, not every such curve was filed as active; the % refers to the signal ratio; also: % is scaled to controls: 0 for no effect and ±100 for the full control effect)
Summary of the method: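 Ratiometric beta-lactamase FRET read-out came after 2 h substrate loading at room temperature. It followed 16 h compound treatment at 37C of GripTite HEK293T cells carrying a UAS-bla reporter, plated in 2% charcoal-stripped FBS medium.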

[9] = biological target: Estrogen receptor beta (Homo sapiens) (UniProt Q92731); experiment: qHTS assay to identify small molecule antagonists of the estrogen receptor beta (ER-beta) signaling pathway (AID 1259378; active = well fitted inhibition curve with a large enough effect in the signal ratio in the repeat runs, not every such curve was filed as active; the % refers to the signal ratio; also: potency is read from the fitted curve at half-maximal effect)
Summary of the method: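 ER-beta-UAS-bla HEK293T cells in 2% charcoal-stripped FBS medium treated with compound plus 1nM final 17-beta-estradiol for 16 hr at 37C. Beta-lactamase reporter read by FRET substrate fluorescence after 2 hours at room temperature.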

[10] = qHTS assay to identify small molecule agonists of the androgen receptor (AR) signaling pathway in the presence of an antagonist - cell viability counter screen (AID 1259379); also: nearly all actives have a fitted effect of over 25% in size; also: potency is read from the fitted curve at half-maximal effect
Summary of the method: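 Each compound was tested at 15 concentrations on MDA-kb2 cells in the presence of 3.0uM nilutamide. Viability was measured by CellTiter-Fluor fluorescence after a 16 hr incubation at 37C in a CO2-free atmosphere.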

[11] = qHTS assay to identify small molecule agonists of the estrogen receptor beta (ER-beta) signaling pathway - cell viability counter screen (AID 1259380); also: nearly all actives have a fitted effect of over 30% in size; also: potency is read from the fitted curve at half-maximal effect
Summary of the method: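 Compounds dissolved in DMSO were pin-transferred onto ER-beta-UAS-bla HEK293T cells that had settled 6 hr, and exposure ran 16 hr at 37C. Following the reporter read, CellTiter-Glo luminescence after 30 min at room temperature indicated cytotoxicity.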

[12] = biological target: Androgen receptor (Homo sapiens) (UniProt P10275); experiment: qHTS assay to identify small molecule agonists of the androgen receptor (AR) signaling pathway in the presence of an antagonist (AID 1259381; calls by dose curve; also: % is scaled to controls: 0 for no effect and ±100 for the full control effect; nearly all actives have a fitted effect of over 15% in size)
Summary of the method: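 Plated MDA-kb2 cells (3,000/well) were pre-incubated 5hr, given nilutamide (3.0uM final) or buffer, then dosed with compounds in DMSO at 15 concentrations. Luciferase activity was quantified by luminescence after 16hr at 37C.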

[13] = qHTS assay to identify small molecule antagonists of the estrogen receptor beta (ER-beta) signaling pathway - cell viability counter screen (AID 1259382); also: nearly all actives have a fitted effect of over 55% in size; also: potency is read from the fitted curve at half-maximal effect
Summary of the method: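 CellTiter-Glo ATP luminescence measured after the LiveBLAzer read in the same wells; ER-beta-UAS-bla HEK293T cells, 16 hr compound treatment with 1nM 17-beta-estradiol agonist at 37C, 5% CO2.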

[14] = qHTS assay to identify small molecule agonists or antagonists of the thyroid stimulating hormone receptor (TSHR) signaling pathway - wild type cell line counter screen (AID 1259384; calls by dose curve; also: % is scaled to controls: 0 for no effect and ±100 for the full control effect)
Summary of the method: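 Wild-type Hek293 cells, 800/well, 18 h at 37C, then compound with Ro20-1724 for 30 min RT. cAMP by HTRF (cAMP-d2/anti-cAMP cryptate), 1 h RT, fluorescence read. 15 concentrations, triplicates.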

[15] = biological target: Thyrotropin receptor (Homo sapiens) (UniProt P16473); experiment: qHTS assay to identify small molecule antagonists of the thyroid stimulating hormone receptor (TSHR) signaling pathway (AID 1259385; calls by dose curve; also: % is scaled to controls: 0 for no effect and ±100 for the full control effect; nearly all actives have a fitted effect of over 20% in size)
Summary of the method: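 TSHR-HEK293 cells (800/well) plated 18 h, then compounds with Ro20-1724 and TSH at 1.5 ng/mL final, 30 min at room temperature. cAMP quantified by HTRF (cAMP-d2/anti-cAMP-cryptate, 1 h); 15 concentrations in triplicate.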

[16] = qHTS assay to identify small molecule agonists of the estrogen receptor alpha (ER-alpha) signaling pathway in the presence of an antagonist - cell viability counter screen (AID 1259386);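 also: cells exposed to compounds for 22 h at 37 °C before the viability read; nearly all actives have a fitted effect of over 30% in size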; also: potency is read from the fitted curve at half-maximal effect
Summary of the method: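 Using estrogen-depleted VM7Luc4E2 cells, the 15-concentration compound series was applied together with 10.0nM ICI-182,780 and incubated 22hr at 37C/5% CO2. Cell viability was then scored by CellTiter-Fluor.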

[17] = biological target: Progesterone receptor (Homo sapiens) (UniProt P06401); experiment: qHTS assay to identify small molecule agonists of the progesterone receptor (PR) signaling pathway (AID 1346784; calls by dose curve; also: % is scaled to controls: 0 for no effect and ±100 for the full control effect; nearly all actives have a fitted effect of over 30% in size)
Summary of the method: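 Agonist qHTS: compounds pinned onto 3,000 PR-UAS-bla HEK 293T cells per well in charcoal-stripped serum medium, 16hr at 37C, then beta-lactamase activity measured by LiveBLAzer FRET fluorescence after 2 hours at room temperature.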

[18] = qHTS assay to identify small molecule phospholipidosis (PLD) inducers (AID 1259344; active = well fitted curve in the direction sought with a large enough effect; an effect the other way counts as inactive or inconclusive; also: % is scaled to controls: 0 for no effect and ±100 for the full control effect)
Summary of the method: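 Read-out is LipidTOX Red fluorescence (ex 595/em 615) imaged in HepG2 cells after 24 h compound exposure at 37 C, with Hoechst nuclear counterstain (ex 352/em 461) allowing per-cell normalisation.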

[19] = biological target: Estrogen receptor (Homo sapiens) (UniProt P03372); experiment: qHTS assay to identify small molecule agonists of the estrogen receptor alpha (ER-alpha) signaling pathway in the presence of an antagonist (AID 1259383; calls by dose curve; also: top concentration of the series differs between compounds; % is scaled to controls: 0 for no effect and ±100 for the full control effect; nearly all actives have a fitted effect of over 15% in size)
Summary of the method: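 Luminescent ERE-luciferase reporter, VM7Luc4E2 cells (endogenous ER-alpha); 10.0nM ICI-182,780 final; 15-point compound titration; 22hr at 37C; ONE-Glo, 30min RT.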

[20] = biological target: Estrogen receptor (Homo sapiens) (UniProt P03372); experiment: qHTS assay to identify small molecule antagonists of the estrogen receptor alpha (ER-alpha) signaling pathway using the BG1 cell line in the presence of 0.1 nM 17-beta-estradiol (AID 1259244); also: potency is read from the fitted curve at half-maximal effect; nearly all actives have a fitted effect of over 50% in size
Summary of the method: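 Luciferase signal from VM7Luc4E2 ERE-reporter cells, co-dosed with test compound and 0.1 nM final 17beta-estradiol for 22 h, read with ONE-Glo.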

Sequence of Androgen receptor (Homo sapiens) (P10275 whole entry, looked up): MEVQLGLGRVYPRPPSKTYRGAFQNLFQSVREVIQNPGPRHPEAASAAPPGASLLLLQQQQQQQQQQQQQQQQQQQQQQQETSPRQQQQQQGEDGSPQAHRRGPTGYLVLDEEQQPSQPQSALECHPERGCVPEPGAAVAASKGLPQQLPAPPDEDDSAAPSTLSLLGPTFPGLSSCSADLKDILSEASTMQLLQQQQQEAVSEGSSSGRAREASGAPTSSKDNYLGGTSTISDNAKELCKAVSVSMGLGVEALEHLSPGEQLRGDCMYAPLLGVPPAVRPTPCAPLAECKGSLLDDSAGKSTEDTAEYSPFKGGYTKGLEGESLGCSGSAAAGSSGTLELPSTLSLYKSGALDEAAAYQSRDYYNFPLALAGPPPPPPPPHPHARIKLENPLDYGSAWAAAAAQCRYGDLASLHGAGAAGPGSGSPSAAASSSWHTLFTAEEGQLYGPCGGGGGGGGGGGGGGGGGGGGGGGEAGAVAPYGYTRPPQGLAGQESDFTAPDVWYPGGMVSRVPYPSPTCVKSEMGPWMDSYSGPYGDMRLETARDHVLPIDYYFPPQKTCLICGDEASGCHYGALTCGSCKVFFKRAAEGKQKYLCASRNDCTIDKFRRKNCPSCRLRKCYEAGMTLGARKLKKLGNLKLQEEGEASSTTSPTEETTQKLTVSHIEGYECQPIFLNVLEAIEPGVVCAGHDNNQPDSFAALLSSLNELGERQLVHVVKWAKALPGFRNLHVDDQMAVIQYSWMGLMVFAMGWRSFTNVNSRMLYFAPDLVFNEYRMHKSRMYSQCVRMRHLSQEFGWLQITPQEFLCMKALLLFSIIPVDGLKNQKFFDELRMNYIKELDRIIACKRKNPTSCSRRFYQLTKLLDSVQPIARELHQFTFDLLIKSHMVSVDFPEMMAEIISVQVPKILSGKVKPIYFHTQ
Sequence of Estrogen receptor (Homo sapiens) (P03372 whole entry, looked up): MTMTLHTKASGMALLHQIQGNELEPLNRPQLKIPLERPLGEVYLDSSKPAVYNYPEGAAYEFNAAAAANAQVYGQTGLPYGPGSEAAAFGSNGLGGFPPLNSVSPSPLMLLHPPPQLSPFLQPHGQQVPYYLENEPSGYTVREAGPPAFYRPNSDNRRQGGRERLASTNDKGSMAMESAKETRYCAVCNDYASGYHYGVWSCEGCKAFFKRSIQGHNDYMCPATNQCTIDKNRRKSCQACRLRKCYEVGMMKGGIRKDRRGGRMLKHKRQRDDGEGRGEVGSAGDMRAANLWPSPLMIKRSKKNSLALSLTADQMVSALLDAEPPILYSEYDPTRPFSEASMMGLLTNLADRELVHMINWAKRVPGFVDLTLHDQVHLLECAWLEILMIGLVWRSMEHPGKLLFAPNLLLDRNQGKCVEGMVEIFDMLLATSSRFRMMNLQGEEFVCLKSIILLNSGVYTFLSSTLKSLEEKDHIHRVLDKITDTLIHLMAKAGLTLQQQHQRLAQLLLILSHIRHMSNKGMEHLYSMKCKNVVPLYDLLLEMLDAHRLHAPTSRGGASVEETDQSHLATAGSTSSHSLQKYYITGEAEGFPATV
Sequence of Thyrotropin receptor (Homo sapiens) (P16473 whole entry, looked up): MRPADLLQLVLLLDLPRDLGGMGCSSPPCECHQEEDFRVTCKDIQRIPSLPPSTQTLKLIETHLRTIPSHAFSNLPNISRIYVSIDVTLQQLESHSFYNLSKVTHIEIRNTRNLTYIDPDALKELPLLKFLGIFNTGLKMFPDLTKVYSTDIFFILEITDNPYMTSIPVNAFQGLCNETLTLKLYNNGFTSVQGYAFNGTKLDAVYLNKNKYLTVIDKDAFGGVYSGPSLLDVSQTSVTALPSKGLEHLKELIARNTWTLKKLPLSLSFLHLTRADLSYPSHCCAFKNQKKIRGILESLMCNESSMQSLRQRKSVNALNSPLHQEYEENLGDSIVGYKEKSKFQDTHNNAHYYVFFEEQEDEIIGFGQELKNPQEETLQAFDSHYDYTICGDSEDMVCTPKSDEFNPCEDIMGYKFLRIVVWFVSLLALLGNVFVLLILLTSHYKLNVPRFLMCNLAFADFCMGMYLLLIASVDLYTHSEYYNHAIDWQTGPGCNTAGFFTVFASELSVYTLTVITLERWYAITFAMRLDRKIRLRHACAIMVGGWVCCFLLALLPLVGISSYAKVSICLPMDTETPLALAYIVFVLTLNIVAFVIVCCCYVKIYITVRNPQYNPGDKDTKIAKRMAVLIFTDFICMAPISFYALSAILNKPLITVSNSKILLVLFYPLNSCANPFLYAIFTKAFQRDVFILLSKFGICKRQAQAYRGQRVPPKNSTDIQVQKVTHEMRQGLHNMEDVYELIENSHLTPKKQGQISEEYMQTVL
Sequence of Progesterone receptor (Homo sapiens) (P06401 whole entry, looked up): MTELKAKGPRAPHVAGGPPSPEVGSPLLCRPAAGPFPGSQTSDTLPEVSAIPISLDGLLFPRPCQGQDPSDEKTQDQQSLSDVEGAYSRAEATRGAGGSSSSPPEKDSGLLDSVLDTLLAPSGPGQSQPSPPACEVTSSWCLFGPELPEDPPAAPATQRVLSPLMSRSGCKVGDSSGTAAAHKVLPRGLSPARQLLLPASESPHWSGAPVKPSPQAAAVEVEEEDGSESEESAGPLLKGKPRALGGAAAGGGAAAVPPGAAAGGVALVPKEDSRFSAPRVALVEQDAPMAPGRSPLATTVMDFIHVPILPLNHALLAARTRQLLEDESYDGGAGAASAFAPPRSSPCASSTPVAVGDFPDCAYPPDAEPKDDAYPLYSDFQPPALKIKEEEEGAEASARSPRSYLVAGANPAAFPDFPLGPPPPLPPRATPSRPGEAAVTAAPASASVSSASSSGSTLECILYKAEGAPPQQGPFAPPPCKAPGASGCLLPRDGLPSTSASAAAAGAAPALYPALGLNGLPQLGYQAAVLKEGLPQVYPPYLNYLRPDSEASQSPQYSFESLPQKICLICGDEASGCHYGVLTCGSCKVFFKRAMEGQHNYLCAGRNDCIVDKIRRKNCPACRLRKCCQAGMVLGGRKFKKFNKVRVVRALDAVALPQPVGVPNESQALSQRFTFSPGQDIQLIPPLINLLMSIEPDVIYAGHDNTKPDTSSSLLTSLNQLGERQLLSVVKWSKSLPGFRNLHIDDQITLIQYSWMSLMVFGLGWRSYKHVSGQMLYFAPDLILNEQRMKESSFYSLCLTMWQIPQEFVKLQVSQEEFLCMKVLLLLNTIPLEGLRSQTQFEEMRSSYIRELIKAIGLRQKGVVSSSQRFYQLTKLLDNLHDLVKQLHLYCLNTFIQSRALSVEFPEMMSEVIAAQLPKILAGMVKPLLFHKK
Sequence of Estrogen receptor beta (Homo sapiens) (Q92731 whole entry, looked up): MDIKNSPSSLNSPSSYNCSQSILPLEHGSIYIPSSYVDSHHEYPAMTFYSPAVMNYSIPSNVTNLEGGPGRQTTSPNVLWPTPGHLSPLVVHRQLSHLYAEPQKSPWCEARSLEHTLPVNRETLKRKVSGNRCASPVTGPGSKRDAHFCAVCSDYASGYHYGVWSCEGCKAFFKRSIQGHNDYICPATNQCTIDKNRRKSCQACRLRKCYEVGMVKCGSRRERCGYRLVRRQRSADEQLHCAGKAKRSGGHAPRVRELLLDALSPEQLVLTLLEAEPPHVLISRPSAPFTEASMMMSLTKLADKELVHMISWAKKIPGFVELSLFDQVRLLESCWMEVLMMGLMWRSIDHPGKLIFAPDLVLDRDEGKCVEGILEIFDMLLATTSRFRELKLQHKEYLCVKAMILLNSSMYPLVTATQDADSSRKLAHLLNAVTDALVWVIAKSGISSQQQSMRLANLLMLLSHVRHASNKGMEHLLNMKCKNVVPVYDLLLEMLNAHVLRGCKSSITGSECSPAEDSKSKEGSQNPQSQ

Clc1cc(Cl)c(-c2c(Cl)c(Cl)cc(Cl)c2Cl)cc1Cl
inactive: Potency [1] | Potency [2] | Potency [3] | Potency [4] | Potency [5] | Potency [6] | Potency [7] | Potency [8] | Potency [9] | Potency [10] | Potency [11] | Potency [12] | Potency [13] | outcome [14] | Potency [15] | Potency [16] | outcome [17]

CC1(C)COCN1
inactive: Potency [1] | Potency [2] | Potency [3] | Potency [4] | Potency [5] | Potency [6] | Potency [8] | Potency [11] | Potency [13] | outcome [14] | Potency [15] | Potency [16]

Nc1ccc2cc3ccc(N)cc3nc2c1
inactive: Potency [18] | Potency [2] | Potency [6] | Potency [7] | Potency [13] | outcome [17]
inactive and 10.6 µM (active): Potency [1]
active: Potency [11] 2.37 µM

CC(=O)O[C@@H]1C[C@@H]2CC[C@@]1(C)C2(C)C
inactive: Potency [1] | Potency [2] | Potency [3] | Potency [4] | Potency [5] | Potency [6] | Potency [7] | Potency [8] | Potency [9] | Potency [10] | Potency [11] | Potency [13] | Potency [15] | Potency [16] | outcome [17]

COC(=O)C1=C(C)NC(C)=C(C(=O)OCCCN2CCC(c3ccccc3)(c3ccccc3)CC2)C1c1cccc([N+](=O)[O-])c1 (stereo unspecified)
active: Potency [1] 21.1 µM | Potency [4] 26.6 µM | Potency [7] 33.5 µM | Potency [10] 29.8 µM | Potency [11] 23.7 µM | Potency [13] 23.7 µM
inactive: Potency [2] | Potency [3] | Potency [6] | outcome [14]

COCC(=O)O[C@]1(CCN(C)CCCc2nc3ccccc3[nH]2)CCc2cc(F)ccc2[C@@H]1C(C)C
inactive: Potency [2] | Potency [3] | Potency [6] | Potency [8] | Potency [12] | Potency [19] | outcome [14] | Potency [16]
active: Potency [1] 16.8 µM | Potency [4] 13.3 µM | Potency [5] 26.6 µM | Potency [7] 13.3 µM | Potency [9] 11.9 µM | Potency [10] 23.7 µM | Potency [11] 21.1 µM | Potency [13] 18.8 µM

COc1cccc(OC)c1O
inactive: Potency [1] | Potency [2] | Potency [3] | Potency [4] | Potency [5] | Potency [6] | Potency [7] | Potency [9] | Potency [10] | Potency [11] | Potency [13] | outcome [14] | Potency [15] | Potency [16] | outcome [17]

O=C1C=CC(=O)N1c1ccccc1
active: Potency [1] 30.6 µM | Potency [20] 61.1 µM | Potency [2] 27.3 µM | Potency [4] 9.69 µM | Potency [5] 12.2 µM | Potency [7] 6.11 µM | Potency [10] 61.1 µM | Potency [11] 27.3 µM | Potency [13] 48.6 µM | Potency [16] 68.6 µM
inactive: Potency [6] | Potency [8] | Potency [12] | Potency [19]

O=C(NO)c1ccccc1
active: Potency [4] 26 µM | Potency [7] 29.2 µM
inactive: Potency [1] | Potency [18] | Potency [3] | Potency [6] | Potency [10] | Potency [12]

CN(C)CCOC(c1ccccc1)c1ccccc1 (tested in a mixture with another compound)
inactive: Potency [1] | Potency [2] | Potency [3] | Potency [6] | Potency [8] | Potency [12] | Potency [19] | outcome [14] | Potency [15]
active: Potency [5] 61.6 µM | Potency [7] 24.5 µM | Potency [11] 69.1 µM

CCN1CCN(c2cc(-c3ccc(F)cc3)c3c(n2)CCCCCC3)CC1
inactive: activity, negative = inhibition [1] -22% [at 19 µM] | PLD induction [18] 12.7% [at 7.66 µM] | activity change, negative = inhibition [2] 1.74% [at 19 µM] | activity change, negative = cytotoxicity [3] -2.01% [at 19 µM] | viability change, negative = cytotoxic [4] -8.82% [at 19 µM] | viability change, negative = cytotoxic [5] -5.57% [at 19 µM] | activity change [6] -0.431% [at 18.9 µM, stronger effect = higher value] | activity change, negative = inhibition [7] 15.3% [at 19 µM] | activity change, negative = cytotoxicity [10] -1.28% [at 19 µM] | activation [12] -0.375% [at 19 µM] | activity change, negative = cytotoxicity [13] -0.898% [at 19 µM] | cAMP activity change [14] 2.43% [at 18.9 µM] | activity change, negative = cytotoxicity [16] -2.28% [at 19 µM]

CCN=c1cc2oc3cc(NCC)c(C)cc3c(-c3ccccc3C(=O)OCC)c-2cc1C
inactive: Potency [2] | Potency [5] | Potency [6] | Potency [8] | Potency [12] | Potency [19] | outcome [17]
active: Potency [1] 122 nM and 217 nM | Potency [20] 86 nM and 306 nM | Potency [7] 1.08 µM and 545 nM | Potency [9] 0.272 µM | Potency [10] 272 nM and 306 nM | Potency [11] 54.3 µM and 24.3 µM | Potency [13] 54.3 µM and 34.4 µM | Potency [16] 9.65 µM and 9.69 µM

CN(C)c1ccc(N=NS(=O)(=O)O)cc1
inactive: Potency [18] | Potency [3] | Potency [4] | Potency [12] | outcome [17]
active: Potency [1] 22.9 µM | Potency [6] 16.2 µM | Potency [7] 12.2 µM | Potency [10] 16.2 µM | Potency [16] 38.6 µM

CCCCCCCCCCCCN(CCO)CCO
active: Potency [1] 48.4 µM | Potency [7] 21.6 µM | Potency [10] 60.9 µM | Potency [11] 60.9 µM | Potency [13] 60.9 µM
inactive: Potency [2] | Potency [3] | Potency [6] | Potency [12] | Potency [19] | outcome [14] | Potency [15] | Potency [16]

CCC1CCCCC1
inactive: Potency [1] | Potency [2] | Potency [3] | Potency [4] | Potency [5] | Potency [6] | Potency [7] | Potency [11] | Potency [13] | outcome [14] | Potency [15] | Potency [16] | outcome [17]
